Drawing on PubChem BioAssay, this text covers viability for 39 compounds.

The assay can be described thus: MRP1 drug-resistance reversers in H69AR cells – cell-based, doxorubicin co-treatment, pilot screen (AID 601). Conditions: H69AR cells, CellTiter-Glo, 72 h; compound alone cytotoxicity; at 10 µM.
On to `O=C(NCC(F)(F)F)Nc1cccnc1`, for which the viability turned out to be 99.6%.

With `CC(=O)Nc1ccc(S(=O)(=O)N2CCN(c3cc(C)nc4ccccc34)CC2)cc1`, the viability worked out at 87.1%.

On to `CCc1nnc(NC(=O)CSc2nnc(-c3ccccc3OC)n2-c2ccccc2)s1`, for which the viability was 85.2%.

In the case of `CCOc1ccc(CCNc2nc3c(c(=O)n(C)c(=O)n3C)n2CC)cc1OCC`, the viability was found to be 88.9%.

Regarding `Cn1c(=O)c2c(nc(NCCNC(=O)c3ccco3)n2Cc2ccccc2Cl)n(C)c1=O`, the viability is 72.5%.

In the case of `Cc1ccc2cc(C(c3nnnn3C3CCCC3)N3CCN(c4ccc(F)cc4)CC3)c(=O)[nH]c2c1` (centres undefined), the viability was 67.6%.

For the compound `Cc1ccc(OCC2Cn3c(nc4c3c(=O)n(C)c(=O)n4C)O2)cc1` (centres undefined), the viability was determined as 93%.

For `Cc1c(C(=O)N2CCN(c3ccccc3)CC2)sc2ncnc(N3CCN(c4ccccc4)CC3)c12`, the viability was determined as 93%.

For `COc1cccc(-c2nnc(SCC(N)=O)n2-c2ccc(Cl)cc2)c1`, the viability stood at 97.1%.

Regarding `CC1=C(C(=O)N2CCOCC2)C(c2ccccc2F)C2=C(CCCC2=O)N1` (centres undefined), the viability amounted to 98.8%.

Consider `C/C=C(\C)c1nnc(NC(=O)OCC)s1`, for which the viability is 96.4%.

For the compound `C[C@H](CCC(=O)O)[C@H]1CC[C@H]2[C@@H]3C(=O)C[C@@H]4CC(=O)CC[C@]4(C)[C@H]3CC(=O)[C@]12C`, the viability was 96%.

Consider `Cc1ccc2c(c1)nnn2C1CCN(C(=O)NC23CC4CC(CC(C4)C2)C3)CC1`, for which the viability amounted to 92.1%.

Take `CN(C)C(CNC(=O)Nc1cccc(Cl)c1)c1cccnc1` (centres undefined): the viability amounted to 90.6%.

In the case of `FC(F)Oc1cccc2cccnc12`, the viability was 94%.

Consider `CCOc1cc(C(=O)Nc2c3c(nn2C(C)(C)C)CS(=O)C3)cc(OCC)c1OCC` (centres undefined), for which the viability is 101%.

For the compound `CC(=O)Nc1ccc(N=Cc2nc(-c3ccc(C)cc3)oc2O)cc1`, the viability was determined as 94.5%.

As to `N#CC1=C(N)N2C(=C(C#N)C13CCCCC3)SC1CCCCC12O` (centres undefined), the viability is 76.1%.

With `O=S(=O)(c1ccc(Br)s1)N1CCN(c2ccccc2)CC1`, the viability turned out to be 87.6%.

Take `c1coc(-c2nnc(-c3cccs3)o2)c1`: the viability was determined as 102%.

As for `CN1[C@@H]2CC(OC(=O)[C@H](CO)c3ccccc3)C[C@H]1[C@@H]1O[C@@H]12` (some centres undefined), the viability was determined as 102%.

With `CCCN1CCN(C(=O)Cn2cccc2C(=O)c2ccccc2)CC1`, the viability was found to be 100%.

Take `CC(CCc1ccccc1)NCC(O)c1ccc(O)c(C(N)=O)c1` (centres undefined): the viability was 93.8%.

Regarding `Cc1nc2c(-c3ccccc3)c(C)[nH]n2c(=O)c1Cl`, the viability amounted to 77.5%.

`CCCC(=O)n1nc(-c2ccc(OC)cc2)nc1N`: the viability worked out at 105%.

For `O=C(C1CCN(C2CC(=O)N(c3ccc(F)cc3)C2=O)CC1)N1CCOCC1` (centres undefined), the viability was 101%.

On to `O=C(NCc1cccs1)C1CC(=O)N(C2CCCC2)C1` (centres undefined), for which the viability is 94.4%.

As to `CCC(C)NCC(O)COCc1ccc(Cl)cc1` (centres undefined), the viability was found to be 99.7%.

In the case of `CSc1c(CC(=O)NCCO)n(C)c2ccccc12`, the viability was found to be 102%.

Consider `O=C(O)c1ccc(COc2c(F)c(F)c(F)c(F)c2F)o1`, for which the viability is 92.9%.

As to `CSc1ncc(Cl)c(C(=O)Nc2ccc(S(=O)(=O)N3CCOCC3)cc2)n1`, the viability was 101%.

As for `S=C(c1ccc(N2CCOCC2)cc1)N1CCCCC1`, the viability came to 93.5%.

Regarding `CCOC(=O)C1CCN(c2cc(C)nc3cc(-c4cccc(F)c4)nn23)CC1`, the viability amounted to 90.4%.

Consider `O=S(=O)(Nc1nc2ccccc2nc1NCc1ccco1)c1cccs1`, for which the viability is 29%.

Turning to `OC(CCCN1CCC(O)(c2ccc(Cl)cc2)CC1)c1ccc(F)cc1` (centres undefined), the viability was 66.1%.

Consider `C=CCN1C(=O)C2(/C(=C(\O)c3ccc4c(c3)OCCO4)C(=O)C(=O)N2CCCOC)c2ccccc21` (centres undefined), for which the viability was found to be 95.9%.

As for `Cc1ccc2c(c1)N(CC(=O)N1CCCCC1c1cccnc1)C(=O)CO2` (centres undefined), the viability was found to be 95%.

Turning to `O=C(CSc1n[nH]c(=O)[nH]c1=O)c1ccccc1`, the viability was 101%.

Regarding `O=[N+]([O-])c1cccc2cn[nH]c12`, the viability was found to be 99.5%.

The viability is a read-out of living cells in per cent, often relative to untreated cells.
